Measured values from PubChem BioAssay AID1159580 (chemical genetic matrix, 2015).
Screen size: about 5,500 compounds; about 2,000 (36%) were called active. Inconclusive results (about 18%) are left out. Rule as the data show it: active = normalized growth mostly below about 0.91 (no sharp cut-off); inconclusive = no clear call, values can overlap the other calls; inactive = mostly above about 0.92. The list shows a part of the results.

Assay: chemical genetic growth profiling, strain panel (AID 1159580);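 also: tested at 20 µM; growth read once vehicle control cultures reached saturation at 30 °C; 1 = growth at the plate median or of vehicle wells; lower values mean less growth of the strain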
Details: S. cerevisiae deletion strains, growth OD
[1] = locus YDL101C, strain DUN1, hits give low values
[2] = locus YHR030C, strain SLT2, hits give low values
[3] = locus YAL013W, strain DEP1, hits give low values
[4] = locus YBR229C, strain ROT2, hits give low values
[5] = locus YDL134C, strain PPH21, hits give low values
[6] = locus YDR150W, strain NUM1, hits give low values
[7] = locus YEL061C, strain CIN8, hits give low values
[8] = locus YGR078C, strain PAC10, hits give low values
[9] = locus YGR229C, strain SMI1, hits give low values
[10] = locus YHR087W, strain rtc3, hits give low values
[11] = locus YJL187C, strain SWE1, hits give low values
[12] = locus YJR043C, strain POL32, hits give low values
[13] = locus YJR075W, strain HOC1, hits give low values
[14] = locus YKL190W, strain CNB1, hits give low values
[15] = locus YLR039C, strain RIC1, hits give low values
[16] = locus YLR058C, strain SHM2 (second series), hits give low values
[17] = locus YLR085C, strain ARP6, hits give low values
[18] = locus YLR262C, strain YPT6, hits give low values
[19] = locus YML094W, strain GIM5, hits give low values
[20] = locus YMR219W, strain ESC1, hits give low values
[21] = locus YMR263W, strain SAP30, hits give low values
[22] = locus YNL153C, strain GIM3, hits give low values
[23] = locus YNL298W, strain CLA4 (second series), hits give low values
[24] = locus YNL322C, strain KRE1, hits give low values
[25] = locus YNR030W, strain Alg12, hits give low values
[26] = locus YOL006C, strain TOP1, hits give low values
[27] = locus YPL055C, strain LGE1, hits give low values
[28] = locus YPL241C, strain CIN2, hits give low values
[29] = locus YPR135W, strain CTF4, hits give low values

Measured: normalized growth

O=C(CO/N=C\c1ccc(Cl)cc1Cl)NNC(=S)Nc1cc(Cl)ccc1Cl
inactive: locus YAR019C, strain CDC15, hits give low values 1 | locus YBL105C, strain PKC1, hits give low values 0.992 | locus YBR135W, strain CKS1, hits give low values 1 | locus YBR136W, strain MEC1, hits give low values 1.01 | locus YBR160W, strain CDC28, hits give low values 1 | locus YDL017W, strain CDC7, hits give low values 1 | locus YDL028C, strain MPS1, hits give low values 1 | [1] 0.978 | locus YDL108W, strain KIN28, hits give low values 1.01 | locus YDL132W, strain cdc53, hits give low values 1 | locus YDL214C, strain PRR2, hits give low values 0.999 | locus YDR052C, strain DBF4, hits give low values 1 | locus YDR054C, strain cdc34, hits give low values 0.994 | locus YDR226W, strain ADK1, hits give low values 0.994 | locus YDR477W, strain SNF1, hits give low values 0.983 | locus YER123W, strain YCK3, hits give low values 0.996 | locus YER133W, strain GLC7, hits give low values 0.983 | locus YFL009W, strain cdc4, hits give low values 0.996 | locus YFL029C, strain CAK1, hits give low values 1.01 | locus YFR003C, strain YPI1, hits give low values 0.997 | locus YFR019W, strain FAB1, hits give low values 1 | locus YFR028C, strain CDC14, hits give low values 0.994 | locus YGR040W, strain KSS1, hits give low values 0.984 | locus YGR052W, strain FMP48, hits give low values 1.02 | locus YGR092W, strain DBF2, hits give low values 0.961 | [2] 1.01 | locus YHR079C, strain IRE1, hits give low values 0.966 | locus YHR082C, strain KSP1, hits give low values 1.14 | locus YHR205W, strain SCH9, hits give low values 0.98 | locus YIL147C, strain SLN1, hits give low values 1 | locus YJL095W, strain BCK1, hits give low values 0.928 | locus YJL128C, strain PBS2, hits give low values 0.992 | locus YJL157C, strain FAR1, hits give low values 0.989 | locus YJR016C, strain ILV3, hits give low values 1 | locus YJR066W, strain TOR1 (second series), hits give low values 0.948 | locus YJR066W, strain TOR1, hits give low values 1.15 | locus YKL048C, strain ELM1, hits give low values 1 | locus YKL067W, strain YNK1, hits give low values 1.03 | locus YKL101W, strain HSL1, hits give low values 1 | locus YKL193C, strain SDS22, hits give low values 1 | locus YKL203C, strain TOR2, hits give low values 1.06 | locus YLR113W, strain HOG1, hits give low values 1.01 | locus YLR133W, strain CKI1, hits give low values 1.02 | locus YLR403W, strain SFP1, hits give low values 0.97 | locus YML070W, strain DAK1, hits give low values 0.995 | locus YMR001C, strain CDC5, hits give low values 1 | locus YMR205C, strain PFK2 (second series), hits give low values 1.01 | locus YMR277W, strain FCP1, hits give low values 1 | locus YNL006W, strain LST8, hits give low values 0.99 | locus YNL020C, strain ARK1, hits give low values 1.01 | locus YNL161W, strain CBK1, hits give low values 0.996 | locus YNL183C, strain NPR1, hits give low values 1.09 | locus YNL207W, strain RIO2, hits give low values 1.01 | locus YNL222W, strain SSU72, hits give low values 0.993 | locus YNL307C, strain MCK1 (second series), hits give low values 0.999 | locus YOL078W, strain AVO1, hits give low values 1 | locus YOL136C, strain PFK27, hits give low values 1.01 | locus YOR061W, strain CKA2, hits give low values 1.02 | locus YOR119C, strain RIO1, hits give low values 1.05 | locus YOR231W, strain MKK1, hits give low values 1.05 | locus YOR329C, strain SCD5, hits give low values 1.01 | locus YPL031C, strain PHO85, hits give low values 0.995 | locus YPL153C, strain RAD53, hits give low values 0.99 | locus YPL204W, strain HRR25, hits give low values 0.991 | locus YPL209C, strain IPL1, hits give low values 1 | locus YPL256C, strain CLN2, hits give low values 1.02 | locus YPR025C, strain CCL1, hits give low values 0.997 | locus YPR106W, strain ISR1, hits give low values 0.992 | locus YPR111W, strain DBF20, hits give low values 0.997 | strain NNK1, hits give low values 0.997 | strain TSCII, hits give low values 0.997

S=C(NCCCn1ccnc1)Nc1cc(Cl)ccc1Cl
active: [5] 0.868
inactive: [3] 1.02 | [4] 0.987 | locus YCL061C, strain MRC1, hits give low values 0.979 | [1] 0.963 | [6] 1.01 | [7] 1.02 | [8] 0.982 | [9] 0.994 | [2] 0.745 | [10] 1.04 | [11] 1.01 | [12] 1 | [13] 0.979 | [14] 0.994 | [15] 0.973 | [16] 1.02 | [17] 0.839 | [18] 1.05 | [19] 1.01 | [20] 1 | [21] 1.01 | [22] 0.987 | [23] 0.971 | [24] 0.992 | [25] 1.01 | [26] 0.938 | [27] 1 | [28] 0.983 | [29] 0.754

Cc1ccc(Cl)cc1NC(=S)NCCO
inactive: [3] 1.01 | [4] 1.01 | [1] 1.01 | [5] 0.996 | [6] 1 | [7] 1.02 | [8] 1.02 | [9] 0.999 | [2] 1.02 | [10] 1.01 | [11] 1.01 | [12] 0.993 | [13] 0.992 | [14] 1 | [15] 1.02 | [16] 1.01 | [17] 1 | [18] 1.01 | [19] 1.05 | [20] 1 | [21] 0.989 | locus YMR307W, strain GAS1, hits give low values 0.95 | locus YNL128W, strain TEP1, hits give low values 1.02 | [22] 1.01 | [23] 1.03 | [24] 1 | [25] 0.96 | [26] 1.03 | [27] 1.02 | [28] 1 | [29] 1.11
